# Test results from the supplement of paper PMC6555819.
# What was measured:
# Experiment in all cases: PBM binding z-score (relative to random genomic background probes); higher = stronger binding; sequences stand for … in GC…GCGATTGACAGCGTAGAATGAAGG
# [1] = tested on: RARb homodimer (NR concentration 270 nM)
# Method in brief: (§1)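 Custom Agilent 4×180K protein-binding microarrays carried double-stranded probes, each with a 34-nt variable region. These regions held direct-repeat seeds, single-nucleotide variants, half-site ablations and random human genomic background sequences. Ligand-free nuclear receptor dimers were incubated on the arrays for 1 h, antibodies against each partner (one per run) detected binding, and scanned fluorescence was regression-normalized. Binding z-scores take the random background probes as reference.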
# [2] = tested on: RARg:RXRa (NR concentration 270 nM, RXRa partner concentration 90 nM)
# Method in brief: as §1
# [3] = tested on: RARg homodimer (NR concentration 270 nM)
# Method in brief: as §1
# [4] = tested on: RXRa DBDmut IVT, anti-RXR (DBD mutation: RXRa K156A/R161A, NR concentration 90 nM)
# Method in brief: as §1
# [5] = tested on: RXRa homodimer (NR concentration 180 nM)
# Method in brief: as §1
# [6] = tested on: THRa:RXRa (NR concentration 90 nM, RXRa partner concentration 90 nM)
# Method in brief: as §1
# [7] = tested on: THRa homodimer (NR concentration 90 nM)
# Method in brief: as §1
# [8] = tested on: VDR:RXRa (NR concentration 270 nM, RXRa partner concentration 90 nM)
# Method in brief: as §1
# [9] = tested on: VDR homodimer (NR concentration 270 nM)
# Method in brief: as §1
Sequence,PBM binding z-score [1],PBM binding z-score [2],PBM binding z-score [3],PBM binding z-score [4],PBM binding z-score [5],PBM binding z-score [6],PBM binding z-score [7],PBM binding z-score [8],PBM binding z-score [9]
AGTCAAAGTTCAGGACGAGGTAACGTGAAGCACG,1.95,4.86,4.39,2.8,3.03,3.97,1.65,3.16,1.62
CCTAGTCGGTCAGGAGGTCACACACCGGATATGA,4.67,5.93,5.46,0.219,4.75,3.37,2.55,3.97,2.83
AGAATGAGGTTATTAACATCAGGGAATTGCGGTC,0.673,1.11,0.779,1.83,1.67,2.13,0.447,1.31,1.12
CGTCCAAGGTCAAGGTCAGTGTAAGAGACTCGAA,4.82,6.56,7.36,3.69,6.28,4.39,3.57,4.67,3.32
TCTGTTAGGTCAGTTGGTCAGCTAACGAGCTGCC,3.01,3.01,4.2,1.33,1.19,2.68,1.69,0.897,0.469
ACTAGCAGGCTAAGTTTGGGTCACTCAAACAAAG,1.72,0.94,0.818,-0.349,0.549,2.37,0.936,0.216,-0.0144
CCTACTGGGCCAACGTCATTGATCAGTCAAAGCA,0.446,-0.195,-0.0642,-0.651,-0.328,-0.204,-0.526,-0.476,-0.545
GAACCAAGGTGAATAGGTCGTTGATGAGTAGGCG,1.78,2.53,1.25,-0.268,2,1.77,0.124,0.843,-0.00141
CCTCGGAGGACAACAGGAGGTCAGATCTGCCAGA,3.64,3.34,3.12,0.415,1.59,2.81,1.03,1.72,1.28
CCTTACGGGTCACTCCCGGTTATAGCATCGGAGT,2.94,4.42,4.31,1.43,4.33,3.71,0.272,3.03,1.14
ACTCGGAGGACAAAAGTCAGAGCTACGCCAGTGA,0.442,0.411,0.784,0.783,0.0563,0.186,-0.517,-0.553,-0.631
CAAACTAGGTCAAGAGGTCAAGGTCCGCTTCCCG,5.98,7.92,7.98,2.28,8.06,4.25,3.13,5.53,3.74
CAAACTAGCTCAAGAGGTCAAAGTCCGCTTCCCG,4.52,4.96,4.04,2.4,5.51,3.66,1.72,4.96,3.55
CGTCCAAGGTCAGAGGAGGTCAGTGAAGACAGAT,5.15,6.03,6.88,2.36,5.13,5.09,2.8,5.98,3.43
ATATGTACGTTAAGGGTCATTCAGGTTGGTTCGC,3.82,3.89,2.96,2.12,4.64,3.3,1.45,5.64,4.32
CAAACTAGGTCAAGGGTCAAAGTCGAGCCAACCA,4.7,7.41,6.13,2.47,8.6,4.36,1.45,5.5,3.15
